# Compound activity (PubChem BioAssay)
# CCHF vOTU inh-1: CCHFV vOTU protease inhibitors, primary screen, biochemical, Pep-AMC substrate, fluorescence | inhibition, % at 11.5 µM | AID 651958, 2012 | Crimean-Congo hemorrhagic fever virus L polyprotein viral ovarian tumor (vOTU) protease … | 0.55% of 370,000 active
# Vc quorum ag: inducers of Vibrio cholerae quorum light production without autoinducers, primary screen, BH1578 luxS cqsA deficient, single point; V. cholerae BH1578 lux reporter, luminescence, 6 h; activation, % at 18.7 µM; 0.16% of 350,000 active; in the data active = activation mostly above about 9.7%, no sharp cut-off
# TcdB inh: TcdB glycohydrolase inhibitors, primary screen, biochemical, single point, plate reader; TcdB glycohydrolase enzymatic assay; inhibition, % at 9.99 µM; 0.24% of 350,000 active; in the data active = inhibition above about 10%
# PriA SSB inh: inhibitors of Klebsiella pneumoniae PriA binding to SSB C-terminal tail, primary screen, biochemical, AlphaScreen. AlphaScreen SSBct-PriA binding, biotinylated peptide. inhibition, % at 33 µM. 0.6% of 430,000 active; in the data active = inhibition mostly above about 37%, no sharp cut-off; inactive = mostly below about 20%
# PrPC surface inh: inhibitors of human cell surface prion protein PrPC, primary screen, cell-based, TR-FRET | TR-FRET read-out | 0.43% of 370,000 active | inhibition, % at 13.8 µM; in the data active = inhibition above about 24%
# VHR inh abs: VHR1 phosphatase inhibitors, primary screen, biochemical, absorbance, uHTS; 0.52% of 290,000 active; AID 1654, 2009; inhibition, % at 13.3 µM; Dual specificity protein phosphatase 3 (Homo sapiens), P51452; recombinant VHR phosphatase, pNPP absorbance; in the data active = inhibition above about 50%
# Target sequence (P51452 whole entry, looked up): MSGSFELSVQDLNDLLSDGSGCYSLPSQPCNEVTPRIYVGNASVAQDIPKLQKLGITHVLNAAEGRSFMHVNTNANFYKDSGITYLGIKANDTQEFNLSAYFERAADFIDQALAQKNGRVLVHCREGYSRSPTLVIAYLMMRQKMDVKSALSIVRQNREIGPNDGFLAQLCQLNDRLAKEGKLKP
# CCHF vOTU inh-2: CCHFV vOTU protease inhibitors, confirmation, biochemical, Pep-AMC substrate, fluorescence; inhibition, % at 11.5 µM; shares compounds with CCHF vOTU inh-1; Recombinant CCHFV vOTU; 17% of 1,900 active
# Hits are given with their value; i = inactive; nt = no result shown. Compounds with a hit are over-represented: about 1.5% of the library has one in this group of screens. Cut-off read from the data, not from the text of the source, unless noted: active = inhibition above about 30%; inactive = the rest.
SMILES,CCHF vOTU inh-1,Vc quorum ag,TcdB inh,PriA SSB inh,PrPC surface inh,VHR inh abs,CCHF vOTU inh-2
COC(=O)c1c(NC(=O)Cc2cccs2)sc2c1CCN(C(C)C)C2,nt,nt,nt,i,nt,nt,nt
Cc1ccc2c(c1C)-c1c(ccc(C)c1C)C(=O)C2=O,75.4,i,i,i,i,nt,72.2
CCOC(=O)Nc1ccccc1Cc1nc(C2CC2)no1,nt,nt,nt,i,nt,nt,nt
Cn1nc(-c2ccc(C(=O)NCC3CCCO3)cc2)c2ccccc2c1=O (centres undefined),i,i,nt,i,i,i,nt
Cc1nn(-c2cccc(Cl)c2)c2c1C(c1cccnc1)C(C#N)=C(N)O2 (centres undefined),35,i,nt,i,i,i,i
COc1cc(C(=O)NNC(=S)NC(=O)c2ccc(Cl)cc2)cc(OC)c1OC,30,i,nt,i,i,i,i
Cc1oc2c(c1C(=O)O)C(=O)c1ccccc1C2=O,67.5,i,i,i,i,i,78.0
CC(C)n1c(SC2C(=O)CC(C)(C)CC2=O)nc2c1c(=O)n(C)c(=O)n2C,30,i,nt,i,i,i,i
CCOc1ccc(/C(O)=C2/C(=O)C(=O)N(c3ccccn3)C2c2ccc(Cl)cc2)c(C)c1 (centres undefined),i,i,i,nt,i,i,nt
O=C(c1cc2ccccc2s1)N1C2C=CCC1CC2 (centres undefined),nt,nt,nt,i,nt,nt,nt
C=Cc1ccc(CSc2nc3c(c(=O)[nH]2)CN(Cc2ccc(OC)cc2)CC3)cc1,nt,nt,nt,i,nt,nt,nt
CC(C)(C)c1ccc(S(=O)(=O)NC(=O)C2(C)CCN2C(=O)C2(c3ccc(Cl)cc3)CC2)cc1 (centres undefined),31,i,i,nt,i,nt,i
CN(C(=S)Nc1ccc(Oc2ccccc2)cc1)c1ccc(O)cc1,30,i,nt,i,i,i,i
CCOC(=O)c1c(C)[nH]c(C(=O)CN(C)CC(=O)Nc2ccccc2C(F)(F)F)c1C,31,i,i,i,i,nt,i
CCCn1c(N)c(C(=O)CSc2nc3ccccc3s2)c(=O)[nH]c1=O,i,i,i,i,i,i,nt
C=CCOc1ccc(/C=N/NC(=O)CC#N)cc1OC,nt,nt,nt,i,nt,nt,nt
CCOC(=O)c1csc(-n2nc(C)cc2C(F)(F)F)n1,31,i,i,i,i,i,i
CCCN(CC(=O)Nc1ccccc1C)C(=O)C1CCN(S(=O)(=O)c2ccc3c(c2)OCCO3)CC1,35,i,i,i,i,nt,i
Cc1ccc(N2CCn3c(SCc4cccnc4)nnc32)cc1,nt,nt,nt,i,nt,nt,nt
Cc1cccc(NC(=S)N/N=C/c2ccc([N+](=O)[O-])s2)c1,35,i,nt,nt,i,i,i
CCc1c(C)nc2n(c1=O)CC(C(=O)NCCCn1ccnc1)CS2 (centres undefined),nt,nt,nt,i,nt,nt,nt
Cc1cc(Cl)cc2c(N=Nc3ccccc3C(=O)O)c(O)[nH]c12,i,i,i,i,i,i,nt
Cc1ccc([C@H]2C(C(=O)O)=CC[C@@H](c3ccc(Cl)c(Cl)c3)N2S(=O)(=O)c2ccc(C)cc2)cc1,39.5,i,i,i,i,nt,i
NC(=O)CSc1cn(Cc2ccccc2Cl)c2ccccc12,nt,nt,nt,i,nt,nt,nt
Cc1ccc(NC(=O)CCC(=O)NNC(=O)COc2ccc([N+](=O)[O-])cc2)cc1C,i,i,i,i,i,i,nt
SMILES,CCHF vOTU inh-1,Vc quorum ag,TcdB inh,PriA SSB inh,PrPC surface inh,VHR inh abs,CCHF vOTU inh-2
CC(=O)N(C1=C(N)C(=O)c2ccccc2C1=O)C(C)C,i,i,i,i,i,i,nt
COc1cc(/C=N/Nc2ccc(S(N)(=O)=O)cc2)cc(OC)c1OC,30.4,i,i,nt,i,i,i
O=C(Nc1nc(CCC(=O)N2CCN(c3ncccn3)CC2)cs1)c1ccc(=O)[nH]c1,nt,nt,nt,i,nt,nt,nt
CCOc1cccc2cc(-c3csc(NC(=O)c4ccnn4C)n3)oc12,nt,nt,nt,i,nt,nt,nt
CN1N=C(N)c2cn(C3OC(COP(=O)(O)O)C(O)C3O)c3ncnc1c23 (centres undefined),32,50,i,i,i,nt,i
O=C(C1c2ccccc2Oc2ccccc21)N(CCc1cccs1)Cc1cccnc1,nt,nt,nt,i,nt,nt,nt
Cc1nnc(N/N=C/c2ccccc2C(F)(F)F)n1N,65,i,i,nt,i,i,i
Cc1cccc2c(=O)c(-c3ccc(Cl)cc3)c(NC(=O)c3ccco3)oc12,30,i,i,i,i,i,i
CN(c1ccccc1)c1ccc(/C=C(/CCC(=O)O)c2nc3ccccc3s2)cc1[N+](=O)[O-],32,nt,i,i,i,nt,i
CCCCn1c(NS(=O)(=O)c2ccc(C)cc2)c(C(=O)OCC)c2nc3ccccc3nc21,95,i,i,i,i,i,i
C=CCOc1c(Cl)cc(CNc2ccc(N(C)C)cc2)cc1OC,69,i,nt,i,i,i,i
CC12CCC(=O)N1C(C(=O)Oc1cccc(F)c1)CS2 (centres undefined),i,i,i,nt,i,nt,nt
CCc1cccc(NC(=O)CN(C)S(=O)(=O)c2cccc3nsnc23)c1,36,i,nt,i,i,i,i
Cc1ccc(/C=[N+](\[O-])c2ccc(N(C)C)cc2)c2nsnc12,55.8,i,i,i,i,i,i
O=C(Cn1cccc1)N1CC(S(=O)(=O)C2CCCCC2)C1,nt,nt,nt,i,nt,nt,nt
Cc1ccc(SCC(=O)OCC(=O)NC2CCCCCCC2)cc1,30,i,i,i,i,nt,i
Cc1cc(=O)[nH]c(N/N=C/C=C/c2ccccc2)n1,35,i,i,nt,i,i,i
CCN(C(=O)COC(=O)c1cccnc1SC)C1CCS(=O)(=O)C1 (centres undefined),i,nt,i,i,i,i,nt
CCOC(=O)c1c(N=Cc2cc([N+](=O)[O-])ccc2O)sc(C)c1C,nt,nt,nt,i,nt,nt,nt
CC1=C(C(=O)N(C(C)C)C(C)C)CC(CC(=O)NCc2cccc3ccccc23)C(=O)N1Cc1ccc(C(C)(C)C)cc1 (centres undefined),32.8,nt,i,nt,i,nt,i
O=C(c1ccno1)N1CCc2ncncc2C1,nt,nt,nt,i,nt,nt,nt
CCNC(=O)N1CCN(c2ccc(N3CCN(C(=O)NCC)[C@@H](C)C3)c(C)c2)[C@H](C)C1,35,nt,i,nt,i,nt,i
O=C1C=C(Nc2ccc(O)cc2)C(=O)c2ccccc21,i,i,i,i,i,i,nt
CC1=C(C(=O)N(C)C)CC(CC(=O)NC(c2ccccc2)c2ccccc2)C(=O)N1Cc1ccc(F)cc1 (centres undefined),34.4,i,i,nt,i,nt,i
CN(C)c1cccc2c(S(=O)(=O)Nc3ccccn3)cccc12,38,i,nt,i,i,i,i
SMILES,CCHF vOTU inh-1,Vc quorum ag,TcdB inh,PriA SSB inh,PrPC surface inh,VHR inh abs,CCHF vOTU inh-2
O=C(CCc1cccc(Cl)c1)N(Cc1ccsc1)C1CC1,nt,nt,nt,i,nt,nt,nt
O=C(COc1ccccc1)NCCCn1nc(-c2cccs2)ccc1=O,nt,nt,nt,i,nt,nt,nt
Cc1nnc(NC(=O)CSc2cn(CCNC(=O)c3ccc(Cl)cc3Cl)c3ccccc23)s1,nt,nt,nt,i,nt,nt,nt
Cc1ccc(Cl)c2sc(N(Cc3ccccn3)C(=O)c3ccccc3Oc3ccccc3)nc12,nt,nt,nt,i,nt,nt,nt
CC(=O)CSc1nc2c(cnn2CCO)c(=O)[nH]1,nt,nt,nt,i,nt,nt,nt
COc1ccccc1CNc1ccc(CNc2ncn[nH]2)cc1,i,i,i,i,i,i,nt
Oc1c(Cl)cc(Cl)cc1/C=N/c1nccs1,i,i,nt,nt,i,i,nt
